Results taken from PubChem BioAssay (NCATS).
Values joined by “and” are separate entries in the source; they are usually repeats but may differ in a detail not shown here. Equal values may be shown once. Inconclusive results are not listed. A number with no mark means an inactive call. Active and inactive are the calls of the source. Calls come from the whole dose curve; as a rule, active = well fitted activation curve with a large enough effect; inconclusive = small, poorly fitted or top-dose-only effect; inactive = no such curve, though single readings can be large or run the other way.

Target: Cellular tumor antigen p53 (Homo sapiens) (UniProt P04637)
Assay: Primary qHTS for small molecule compounds that upregulate eGFP-tagged delta133p53alpha (in N-terminal) cells. (AID 2060322); note: nearly all actives have a fitted effect of over 75% in size;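 for activation: series mostly up to about 56 µM; 0% = DMSO vehicle and 100% = reference activator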
Details: NCI-H358 eGFP-delta133p53alpha fluorescence, 24 h; activation: active compounds read high
Outline: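 NCI-H358 cells pre-induced 24 h with 10 ng/ml doxycycline to express N-terminal eGFP-delta133p53alpha, then dosed 24 h at 37C without doxycycline; fixed, Hoechst-stained, GFP intensity by laser scanning cytometry, normalized to DMSO (0%) and 57.5 uM 5-azacytidine (100%).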
Potency is the fitted concentration of half-maximal effect.

Chain of Cellular tumor antigen p53 (Homo sapiens) (P04637 whole entry, looked up): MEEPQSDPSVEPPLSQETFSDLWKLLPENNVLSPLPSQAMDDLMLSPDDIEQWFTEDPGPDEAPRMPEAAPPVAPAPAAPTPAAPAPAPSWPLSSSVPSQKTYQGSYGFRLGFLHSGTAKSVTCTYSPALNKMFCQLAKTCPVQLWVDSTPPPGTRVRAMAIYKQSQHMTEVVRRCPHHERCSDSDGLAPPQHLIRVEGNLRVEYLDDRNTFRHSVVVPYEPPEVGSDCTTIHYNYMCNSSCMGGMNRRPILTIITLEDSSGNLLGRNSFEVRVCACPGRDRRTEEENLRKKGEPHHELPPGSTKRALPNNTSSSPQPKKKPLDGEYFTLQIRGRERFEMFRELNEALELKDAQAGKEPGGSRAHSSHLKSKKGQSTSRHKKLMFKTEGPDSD

**Q.** Which activation does the source give for C=CCNC(N)=S here?
**A.** -2.82%

**Q.** How did the activation turn out when CCC1(c2cnc[nH]2)Cc2ccccc2C1 was run?
**A.** -7.53%

**Q.** With FC(F)(F)C(Cl)Br (stereo not given) as the molecule, how does the activation read?
**A.** 8.37%

**Q.** For OCc1ccccc1O[C@@H]1O[C@H](CO)[C@H](O)[C@H](O)[C@H]1O, which activation is on record?
**A.** 15.8%

**Q.** Which activation does the source give for CCCCCCCCCCCCCCCC(=O)OC[C@@H](NC(=O)C(Cl)Cl)[C@H](O)c1ccc([N+](=O)[O-])cc1 here?
**A.** 7.1%

**Q.** With C[C@@H](O)[C@H]1C(=O)N2C(C(=O)O)=C([C@H]3CCCO3)S[C@H]12 as the molecule, how does the activation read?
**A.** -8.47%

**Q.** With COc1cccc2c1C(=O)c1c(O)c3c(c(O)c1C2=O)C[C@@](O)(C(=O)CO)C[C@@H]3O[C@H]1C[C@H](N)[C@H](O[C@@H]2CCCCO2)[C@H](C)O1 as the molecule, how does the Potency read?
**A.** 15.5 µM (active)

**Q.** Which activation does the source give for COCc1c(C(C)C)nc(C(C)C)c(/C=C/[C@@H](O)C[C@@H](O)CC(=O)O)c1-c1ccc(F)cc1 here?
**A.** 27.7%

**Q.** How did the activation turn out when O=C(O)c1ccccc1Nc1cc(Cl)ccc1C(=O)O was run?
**A.** -31%

**Q.** How did the activation turn out when CC(=O)N1CCN(c2ccc(O)cc2)CC1 was run?
**A.** -15.3%

**Q.** How did the activation turn out when CN1CCCN=C1COC(=O)C(O)(c1ccccc1)C1CCCCC1 (stereo not given) was run?
**A.** 2.51%

**Q.** With CNS(=O)(=O)Cc1ccc2[nH]cc(CCN(C)C)c2c1 as the molecule, how does the activation read?
**A.** -6.69% and -7.27%

**Q.** Which activation does the source give for O=C(c1ccco1)N1CCNCC1 here?
**A.** -10.9%

**Q.** How did the activation turn out when CC[N+](CC)(CC)CCOc1ccc(/C=C/c2ccccc2)cc1 was run?
**A.** -19.2%

**Q.** Which activation does the source give for CN1CCN(c2cc3c(cc2F)c(=O)c(C(=O)O)cn3-c2ccc(F)cc2)CC1 here?
**A.** 20.1%
